Holding throughout (test): DAPPL (digital affinity profiling via proximity ligation, sequencing); 10 mM Tris-HCl pH 7.5, 50 mM NaCl, 1 mM DTT, 4% glycerol, room temperature, 30 min; GST-TFs on glutathione beads, 16-mer random dsDNA library, 0.1% formaldehyde crosslink after washing; high values mean tight binding
Common to all, as to settings: protein: recombinant; tags: N-terminal GST; dsDNA, one strand shown

One assay deals with T1, FLI1 (Homo sapiens, UniProt Q01543 1-452).
T1 sequence: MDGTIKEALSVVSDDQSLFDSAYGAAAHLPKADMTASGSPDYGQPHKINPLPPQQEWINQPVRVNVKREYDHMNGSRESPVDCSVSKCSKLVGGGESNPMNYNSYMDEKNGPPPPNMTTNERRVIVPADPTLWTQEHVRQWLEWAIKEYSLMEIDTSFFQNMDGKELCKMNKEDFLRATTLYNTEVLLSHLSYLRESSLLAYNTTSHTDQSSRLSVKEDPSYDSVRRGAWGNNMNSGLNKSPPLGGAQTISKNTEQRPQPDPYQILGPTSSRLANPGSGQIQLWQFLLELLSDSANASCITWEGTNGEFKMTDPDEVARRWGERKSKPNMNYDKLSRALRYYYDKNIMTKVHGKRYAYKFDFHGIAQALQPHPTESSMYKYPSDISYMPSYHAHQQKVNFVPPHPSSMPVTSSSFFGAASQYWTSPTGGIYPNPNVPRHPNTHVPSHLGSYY
In outline: (§1)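 Each value of binding signal is a hexamer's read frequency for a factor divided by the same hexamer's frequency in the tag-only sample. Barcoded, bead-captured GST fusions of human transcription factors made in yeast were pooled with that sample and incubated with 200 nmole of a random double-stranded 16-mer DNA library in Tris/NaCl/DTT/glycerol buffer at room temperature for 30 min. Washing, 0.1% formaldehyde crosslinking, proximity ligation, PCR and Illumina NextSeq500 sequencing followed.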

Another assay has as its target T2, ELK1 (Homo sapiens, UniProt P19419 1-428).
T2 sequence: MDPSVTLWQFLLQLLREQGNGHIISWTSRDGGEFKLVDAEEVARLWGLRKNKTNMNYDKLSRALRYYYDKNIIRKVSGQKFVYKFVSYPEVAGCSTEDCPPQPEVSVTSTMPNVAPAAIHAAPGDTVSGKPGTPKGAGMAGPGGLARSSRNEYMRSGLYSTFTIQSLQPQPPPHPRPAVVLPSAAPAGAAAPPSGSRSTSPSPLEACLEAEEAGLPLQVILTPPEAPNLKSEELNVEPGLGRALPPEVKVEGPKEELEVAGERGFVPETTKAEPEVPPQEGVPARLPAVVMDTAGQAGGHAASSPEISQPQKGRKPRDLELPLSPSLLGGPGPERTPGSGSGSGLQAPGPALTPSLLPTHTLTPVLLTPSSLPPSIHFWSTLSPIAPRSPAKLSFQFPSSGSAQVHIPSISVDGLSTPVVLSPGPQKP
In outline: as §1

Another assay addresses T3, GABPA (Homo sapiens, UniProt Q06546 1-454).
T3 sequence: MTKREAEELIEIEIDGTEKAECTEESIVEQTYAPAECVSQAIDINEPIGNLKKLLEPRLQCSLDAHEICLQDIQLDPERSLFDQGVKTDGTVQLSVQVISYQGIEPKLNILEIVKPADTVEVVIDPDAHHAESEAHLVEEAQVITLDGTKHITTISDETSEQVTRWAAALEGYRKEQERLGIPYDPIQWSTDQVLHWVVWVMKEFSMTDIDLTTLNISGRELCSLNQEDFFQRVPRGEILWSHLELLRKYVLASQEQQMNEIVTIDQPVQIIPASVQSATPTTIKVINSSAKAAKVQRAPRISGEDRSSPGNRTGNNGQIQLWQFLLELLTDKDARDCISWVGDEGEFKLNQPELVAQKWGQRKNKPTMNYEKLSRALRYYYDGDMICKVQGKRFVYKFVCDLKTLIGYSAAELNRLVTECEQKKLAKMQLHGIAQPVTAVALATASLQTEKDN
A digest of the protocol: as §1

In the next assay the target is ELF1 (Homo sapiens, UniProt P32519 1-619). In outline: as §1
For the next assay, the target named is T4, EHF (Homo sapiens, UniProt Q9NZC4 1-300).
T4 sequence: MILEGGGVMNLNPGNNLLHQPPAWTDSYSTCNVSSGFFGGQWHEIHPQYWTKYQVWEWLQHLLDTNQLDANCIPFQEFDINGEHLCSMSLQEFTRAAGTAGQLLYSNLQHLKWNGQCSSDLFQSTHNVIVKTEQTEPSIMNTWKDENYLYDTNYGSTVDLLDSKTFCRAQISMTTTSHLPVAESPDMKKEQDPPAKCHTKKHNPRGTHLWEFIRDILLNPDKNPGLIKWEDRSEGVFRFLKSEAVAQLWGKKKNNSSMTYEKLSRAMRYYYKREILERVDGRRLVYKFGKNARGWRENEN
A digest of the protocol:
as §1

A further assay has as its target T5, ELK3 (Homo sapiens, UniProt P41970 1-407).
T5 sequence: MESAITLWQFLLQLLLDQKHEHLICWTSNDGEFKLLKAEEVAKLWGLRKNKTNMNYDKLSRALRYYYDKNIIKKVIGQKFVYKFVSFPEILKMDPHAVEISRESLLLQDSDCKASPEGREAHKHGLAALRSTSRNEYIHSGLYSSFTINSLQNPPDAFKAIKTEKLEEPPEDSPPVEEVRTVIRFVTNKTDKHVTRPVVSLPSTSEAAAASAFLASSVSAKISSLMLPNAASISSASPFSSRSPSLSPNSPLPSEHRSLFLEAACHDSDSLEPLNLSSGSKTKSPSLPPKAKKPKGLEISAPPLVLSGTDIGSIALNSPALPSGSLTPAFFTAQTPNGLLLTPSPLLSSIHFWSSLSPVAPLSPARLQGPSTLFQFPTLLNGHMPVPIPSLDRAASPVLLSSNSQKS
A digest of the protocol: as §1

A further assay has as its target T6, FEV (Homo sapiens, UniProt Q99581 1-238).
T6 sequence: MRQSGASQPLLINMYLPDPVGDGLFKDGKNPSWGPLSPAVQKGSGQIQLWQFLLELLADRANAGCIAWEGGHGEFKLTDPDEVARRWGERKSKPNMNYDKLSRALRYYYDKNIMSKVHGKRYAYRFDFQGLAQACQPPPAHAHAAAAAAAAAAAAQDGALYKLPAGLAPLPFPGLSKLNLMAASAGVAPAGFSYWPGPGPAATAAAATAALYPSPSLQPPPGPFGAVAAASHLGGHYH
In outline:
as §1

Another assay has as its target ELF4 (Homo sapiens, UniProt Q99607 1-663). In outline: as §1
A further assay addresses T7, ELK4 (Homo sapiens, UniProt P28324-2 1-405).
T7 sequence: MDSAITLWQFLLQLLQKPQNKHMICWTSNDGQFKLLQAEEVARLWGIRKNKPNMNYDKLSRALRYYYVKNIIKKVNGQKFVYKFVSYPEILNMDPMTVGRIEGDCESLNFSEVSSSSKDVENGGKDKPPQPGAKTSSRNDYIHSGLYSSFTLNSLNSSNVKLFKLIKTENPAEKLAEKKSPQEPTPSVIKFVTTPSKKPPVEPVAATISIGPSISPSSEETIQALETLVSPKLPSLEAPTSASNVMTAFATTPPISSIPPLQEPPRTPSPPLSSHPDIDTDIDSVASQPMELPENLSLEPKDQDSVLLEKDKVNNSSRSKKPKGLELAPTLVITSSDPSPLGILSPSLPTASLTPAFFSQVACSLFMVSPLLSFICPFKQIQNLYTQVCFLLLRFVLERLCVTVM
In outline: as §1

In a further assay the target is T8, ERF (Homo sapiens, UniProt P50548 1-548).
T8 sequence: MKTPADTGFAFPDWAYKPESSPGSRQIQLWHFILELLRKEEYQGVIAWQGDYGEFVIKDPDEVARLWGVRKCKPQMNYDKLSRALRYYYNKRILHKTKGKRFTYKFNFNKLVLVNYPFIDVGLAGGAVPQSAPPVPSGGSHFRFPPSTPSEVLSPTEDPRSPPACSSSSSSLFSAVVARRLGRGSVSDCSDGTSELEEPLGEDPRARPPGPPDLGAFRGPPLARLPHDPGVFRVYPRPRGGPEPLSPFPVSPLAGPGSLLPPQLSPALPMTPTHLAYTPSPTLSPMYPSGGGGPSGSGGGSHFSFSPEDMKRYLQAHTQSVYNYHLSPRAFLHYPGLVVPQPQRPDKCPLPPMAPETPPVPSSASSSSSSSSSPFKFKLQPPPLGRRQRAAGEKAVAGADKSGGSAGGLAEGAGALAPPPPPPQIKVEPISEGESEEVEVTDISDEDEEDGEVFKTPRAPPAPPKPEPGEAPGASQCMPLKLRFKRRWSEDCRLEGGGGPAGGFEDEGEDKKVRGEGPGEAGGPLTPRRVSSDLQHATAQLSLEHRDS
In outline:
as §1

The target in a further assay is T9, ETV3L (Homo sapiens, UniProt Q6ZN32 1-361).
T9 sequence: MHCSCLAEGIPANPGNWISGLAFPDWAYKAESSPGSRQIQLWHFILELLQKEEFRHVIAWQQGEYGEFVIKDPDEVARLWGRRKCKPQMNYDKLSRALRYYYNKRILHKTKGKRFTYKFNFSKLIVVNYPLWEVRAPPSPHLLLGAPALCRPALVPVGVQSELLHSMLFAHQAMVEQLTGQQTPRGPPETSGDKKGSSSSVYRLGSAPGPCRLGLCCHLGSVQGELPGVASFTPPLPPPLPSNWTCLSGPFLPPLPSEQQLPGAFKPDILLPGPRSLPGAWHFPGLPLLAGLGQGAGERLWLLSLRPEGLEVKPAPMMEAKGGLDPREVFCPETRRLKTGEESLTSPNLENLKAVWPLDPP
A digest of the protocol: as §1

The target in another assay is T10, ETS2 (Homo sapiens, UniProt P15036 1-469).
T10 sequence: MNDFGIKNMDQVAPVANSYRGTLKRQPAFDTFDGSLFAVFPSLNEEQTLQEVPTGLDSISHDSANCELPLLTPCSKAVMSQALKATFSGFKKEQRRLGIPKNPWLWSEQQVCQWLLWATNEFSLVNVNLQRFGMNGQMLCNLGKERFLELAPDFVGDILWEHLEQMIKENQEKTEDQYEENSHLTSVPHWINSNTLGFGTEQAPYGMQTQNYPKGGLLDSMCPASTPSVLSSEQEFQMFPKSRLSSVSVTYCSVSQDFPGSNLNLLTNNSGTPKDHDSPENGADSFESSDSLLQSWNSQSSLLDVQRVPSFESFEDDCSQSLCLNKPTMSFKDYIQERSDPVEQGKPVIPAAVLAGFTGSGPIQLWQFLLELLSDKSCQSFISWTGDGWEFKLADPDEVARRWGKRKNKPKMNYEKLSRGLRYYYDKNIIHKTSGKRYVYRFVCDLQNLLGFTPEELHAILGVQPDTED
A digest of the protocol:
as §1

The target of a further assay is T11, ETV3 (Homo sapiens, UniProt P41162-2 1-143).
T11 sequence: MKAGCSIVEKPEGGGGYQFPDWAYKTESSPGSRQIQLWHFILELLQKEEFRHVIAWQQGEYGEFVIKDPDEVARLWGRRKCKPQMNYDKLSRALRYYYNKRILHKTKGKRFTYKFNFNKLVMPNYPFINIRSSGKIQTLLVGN
In outline:
as §1

Data on 2 sequences can be found in paper PMC7862700, “An all-to-all approach to the identification of sequence-specific readers for epigenetic DNA modifications on cytosine”.

ELF4, sequence (Q99607 whole entry): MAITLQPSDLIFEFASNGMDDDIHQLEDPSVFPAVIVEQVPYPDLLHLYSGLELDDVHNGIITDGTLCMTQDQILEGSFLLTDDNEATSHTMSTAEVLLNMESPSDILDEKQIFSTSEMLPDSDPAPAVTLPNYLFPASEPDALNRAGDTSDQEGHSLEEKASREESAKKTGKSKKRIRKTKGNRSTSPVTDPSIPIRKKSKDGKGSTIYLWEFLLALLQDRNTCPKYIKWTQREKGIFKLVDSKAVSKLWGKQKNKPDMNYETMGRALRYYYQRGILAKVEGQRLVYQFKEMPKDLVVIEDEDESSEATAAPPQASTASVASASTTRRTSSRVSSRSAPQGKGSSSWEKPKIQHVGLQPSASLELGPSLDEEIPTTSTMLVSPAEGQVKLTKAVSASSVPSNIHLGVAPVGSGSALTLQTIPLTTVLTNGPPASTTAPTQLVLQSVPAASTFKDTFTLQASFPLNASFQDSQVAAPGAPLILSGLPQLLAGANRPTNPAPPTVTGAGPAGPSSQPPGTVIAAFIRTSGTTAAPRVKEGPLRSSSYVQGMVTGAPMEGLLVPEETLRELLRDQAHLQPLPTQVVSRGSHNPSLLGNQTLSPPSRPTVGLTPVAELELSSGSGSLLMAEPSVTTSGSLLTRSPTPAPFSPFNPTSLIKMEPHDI
ELF1, sequence (P32519 whole entry): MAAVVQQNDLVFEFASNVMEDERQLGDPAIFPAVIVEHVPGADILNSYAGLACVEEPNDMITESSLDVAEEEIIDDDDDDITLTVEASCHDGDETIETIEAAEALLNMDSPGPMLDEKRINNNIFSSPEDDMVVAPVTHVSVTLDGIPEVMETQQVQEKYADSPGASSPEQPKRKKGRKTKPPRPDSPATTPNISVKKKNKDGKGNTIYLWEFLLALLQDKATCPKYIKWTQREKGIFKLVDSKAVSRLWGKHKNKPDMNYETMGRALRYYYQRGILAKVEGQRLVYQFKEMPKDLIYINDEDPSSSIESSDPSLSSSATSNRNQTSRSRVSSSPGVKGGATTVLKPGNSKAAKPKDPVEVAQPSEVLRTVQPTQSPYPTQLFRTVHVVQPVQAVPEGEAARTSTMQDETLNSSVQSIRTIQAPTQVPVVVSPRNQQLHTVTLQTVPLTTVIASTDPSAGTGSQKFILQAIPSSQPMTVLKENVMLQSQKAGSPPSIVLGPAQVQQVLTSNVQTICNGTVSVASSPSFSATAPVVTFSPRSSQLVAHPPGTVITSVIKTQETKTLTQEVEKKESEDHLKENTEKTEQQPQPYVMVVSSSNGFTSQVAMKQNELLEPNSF

As to GCCGCA, the binding signal with FLI1 was 1.01 fold enrichment (6-mer frequency, TF over GST control); in the assay with ELK1, 1.03 fold enrichment (6-mer frequency, TF over GST control); in the assay with GABPA it was 1.02 fold enrichment (6-mer frequency, TF over GST control); with ELF1 it was 1.04 fold enrichment (6-mer frequency, TF over GST control); with EHF it was 1.04 fold enrichment (6-mer frequency, TF over GST control); with ELK3, 1.04 fold enrichment (6-mer frequency, TF over GST control). Also, the binding signal with FEV was 1.01 fold enrichment (6-mer frequency, TF over GST control); with ELF4, 1.04 fold enrichment (6-mer frequency, TF over GST control); with ELK4, 1.04 fold enrichment (6-mer frequency, TF over GST control); with ERF, 1.07 fold enrichment (6-mer frequency, TF over GST control); with ETV3L, 1.04 fold enrichment (6-mer frequency, TF over GST control); with ETS2 it was 1 fold enrichment (6-mer frequency, TF over GST control). For the same sequence, in the assay with ETV3, the binding signal was 1 fold enrichment (6-mer frequency, TF over GST control).

For the sequence GACTGC, the binding signal in the assay with FLI1 was 1.03 fold enrichment (6-mer frequency, TF over GST control); in the assay with ELK1, 1.03 fold enrichment (6-mer frequency, TF over GST control); with GABPA it was 1.11 fold enrichment (6-mer frequency, TF over GST control); in the assay with ELF4 it was 1.01 fold enrichment (6-mer frequency, TF over GST control); with ELK4 it was 1.08 fold enrichment (6-mer frequency, TF over GST control); with ERF, 1.03 fold enrichment (6-mer frequency, TF over GST control). Also, in the assay with ETV3L, the binding signal was 1.02 fold enrichment (6-mer frequency, TF over GST control).
